In PubChem BioAssay AID651679 (Broad Institute, 2012) one finds max activity data, which are given here for 20 molecules.

Molecules are shown by their SMILES. This is one part of the list. The source made the active and inactive calls. The rule behind the calls is not given here.

The target of the test is Adenosylmethionine-8-amino-7-oxononanoate aminotransferase (Mycobacterium tuberculosis (strain ATCC 25618 / H37Rv)) (UniProt P9WQ81). Kind of test: Mtb BioA enzyme inhibitors, dose response, biochemical, plate reader, cherry-pick samples, set 03 (AID 651679).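 Note: top concentration of the dilution series was 10 µM.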 The settings on record: purified BioA enzyme.
Adenosylmethionine-8-amino-7-oxononanoate aminotransferase (Mycobacterium tuberculosis (strain ATCC 25618 / H37Rv)), sequence (P9WQ81 whole entry, looked up): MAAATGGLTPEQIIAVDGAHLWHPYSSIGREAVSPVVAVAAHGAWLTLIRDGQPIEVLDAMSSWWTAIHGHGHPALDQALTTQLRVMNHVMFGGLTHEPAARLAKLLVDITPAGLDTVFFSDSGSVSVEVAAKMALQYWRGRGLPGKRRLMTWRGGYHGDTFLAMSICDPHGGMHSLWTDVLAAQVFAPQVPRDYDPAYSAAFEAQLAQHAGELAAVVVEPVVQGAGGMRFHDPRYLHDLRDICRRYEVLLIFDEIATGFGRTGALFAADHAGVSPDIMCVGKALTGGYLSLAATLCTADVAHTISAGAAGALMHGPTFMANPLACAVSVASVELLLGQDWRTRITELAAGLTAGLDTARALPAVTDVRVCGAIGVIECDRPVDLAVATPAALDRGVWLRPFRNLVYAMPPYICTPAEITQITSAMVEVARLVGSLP
As for `C=C(C)CSc1nc(N)c2c3c(sc2n1)CCC3`, the max activity is -5.78% (inactive).
Consider `O=c1[nH]c(N2CCN(Cc3ccc4c(c3)OCO4)CC2)nc2c1CCCC2`, for which the max activity is -3.93% [at 5 µM] (inactive).
Next, `Cc1ccc(Cc2c(C)nc3nc(SCC(=O)NCCN4CCOCC4)nn3c2C)cc1`: -9.07% (inactive); `C=CCn1c(SCc2c(C(=O)OC)sc(N)c2C(=O)OC)nnc1-c1ccc(Cl)cc1`: -8.75% (inactive); `CC(=O)O[C@]1(C(C)=O)CC[C@H]2[C@@H]3C=C(C)C4=CC(=O)CC[C@]4(C)[C@H]3CC[C@@]21C`: -6.47% [at 0.6 µM] (inactive).
For `COc1cc(-c2n[nH]c(=S)n2Cc2ccccc2)cc(OC)c1OC`, the max activity is -6.94% [at 0.6 µM] (inactive).
As for `O=C(CSc1n[nH]c(-c2cccnc2)n1)Nc1ccnc2ccccc12`, the max activity was -8.45% (inactive).
In the case of `CCC(CO)Oc1cc(NC(=O)c2cccc(F)c2)c2ncn(C(C)C)c2c1` (stereo not given), the max activity is -8.92% (inactive).
In the case of `CCCOc1ccc2c3c(c(=O)oc2c1OCCC)CCC3` it was 12.3% [at 1.2 µM] (inactive).
Next, `Cc1c2cnn(CC(=O)NCc3ccccn3)c(=O)c2c(C)n1Cc1ccc(Cl)cc1`: -3.46% [at 10 µM] (inactive); `CC1(C)CC(=O)C=C(c2ccc3ncccc3c2)C1`: -6.7% (inactive).
Next, `O=C(c1ccncc1)N1CC[C@@H]2[C@H]1c1cc(Br)ccc1N[C@@H]2CO`: -4.43% (inactive); `Cc1c(OC(C)C(=O)NCC2CCC(C(=O)O)CC2)ccc2c1oc(=O)c1ccccc12` (stereo not given): -6.87% [at 0.3 µM] (inactive); `CC(=O)CSc1nnc(CSc2ncccn2)n1C1CCCCC1`: 4.14% (inactive).
Consider `CC(=O)c1ccc(N2CCN(C(=O)c3ccc4nc[nH]c4c3)CC2)cc1`, for which the max activity was 5.95% [at 10 µM] (inactive).
Turning to `Cn1c(=O)c2c(nc(OCc3cccnc3)n2Cc2ccccc2)n(C)c1=O`, the max activity was -7.11% [at 0.3 µM] (inactive).
`COCCNC(=O)C[C@H]1CC[C@@H]2[C@H](COc3ccc(NC(=O)Nc4cccc(F)c4)cc3C(=O)N2C)O1`: the max activity is 9.1% (inactive).
Next, `Cc1nc2nc(SCC(=O)NCc3ccco3)nn2c(C)c1Cc1ccccc1`: -11.9% [at 0.16 µM] (inactive); `Cc1nc(=O)c(-c2ccccc2)c(C)n1-c1ccc(Br)cc1`: -5.48% [at 0.08 µM] (inactive).
As to `CS(=O)(=O)N1[C@H](C(=O)NCc2ccncc2)[C@@H](CO)[C@@H]2Cn3c(ccc(C4=CCCCC4)c3=O)[C@@H]21`, the max activity is 4.42% (inactive).
